Bioassay records: PubChem BioAssay, National Center for Advancing Translational Sciences (NCATS)
Marburg entry inh = qHTS for inhibitors of binding or entry into cells for Marburg Virus | Marburg virus pseudotyped entry inhibition, cell reporter | Potency, µM (titrated, usually from 37.8 µM), for the others: at the highest dose activity change, negative = inhibition, usual class: inhibitors | actives 1.8% (n = 300,000) | AID 540276, 2011; calls by dose curve; tested in HEK293 cells; further: potency means the concentration at half of the fitted maximal effect
LASV entry inh = qHTS for Inhibitors of binding or entry into cells for Lassa Virus; Lassa virus pseudotype entry inhibition, cell reporter; Potency, µM (series often up to 37.9 µM), inactives show at the top dose activity change, negative = inhibition, hits mostly inhibitors; actives 1.2% (n = 300,000); calls by dose curve; tested in HEK293 cells; further: potency means the concentration at half of the fitted maximal effect; nearly all actives have a fitted effect of over 50% in size
HCMV antiviral = qHTS Assay for inhibitors of the human cytomegalovirus (HCMV); actives 4.5% (n = 410,000); activity change, negative = inhibition, % at 57.5 µM; HFF cells, HCMV-luciferase reporter, 72 h; active compounds read low; in the data active means activity change below about -60%; inconclusive means no clear call, values can overlap the other calls; inactive means above about -39%
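Steps: HFFs plated, 16 h 37C; compounds added; HCMV-luciferase added to MOI 1 PFU/cell; 72 h 37C; OneGlo reagent, 5 min room temperature; luminescence read, normalized to controls.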
FMDV inh = High Throughput Screening for Foot and Mouth Disease Virus Antivirals. FMDV antiviral cell-based qHTS. Potency, µM (top dose mostly 57.9 µM), inactives show top-dose activity change, negative = inhibition, most hits filed as inhibitors. actives 1.2% (n = 410,000). AID 1159524, 2015; calls by dose curve; tested in HEK293T cells; further: read-out not given here; potency means the concentration at half of the fitted maximal effect; nearly all actives have a fitted effect of over 45% in size
HCV inhibitor = qHTS Assay for Inhibitors of Hepatitis C Virus (HCV). Huh7.5.1 HCVcc-Cre infection, luciferase reporter, 44 h. Potency, µM (titrated, usually from 41.8 µM), for the others: at the highest dose activity change, negative = inhibition, actives largely listed as inhibitors. actives 3.4% (n = 340,000). AID 651820, 2012; active means well fitted inhibition curve with a large enough effect; inconclusive means small, poorly fitted or top-dose-only effect, or another doubt; inactive means no such curve, though single readings can be large or run the other way; further: potency means the concentration at half of the fitted maximal effect
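Antiviral activity was scored by luciferase reporter output from cells infected with HCVcc-Cre (~0.5 moi) in presence of compound, 44 h infection period, cells seeded 1,000/well 4 h prior.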
The depositor's hits bear a star; ? = inconclusive; / = not tested or not shown; [ ] = dose if it differs, or a comment. Only some compounds are listed: those with a hit (about 7.9% of all), similar ones and a draw of the others. On the % scale 0 is the no-effect control and ±100 the full control effect.

SMILES	Marburg entry inh	LASV entry inh	HCMV antiviral	FMDV inh	HCV inhibitor
O=CN1N=C(c2ccccc2)CC1c1ccccc1[N+](=O)[O-] (stereo unspecified)	-15%	-5%	-29	-5%	0%
CCC(=O)c1cc2c(cc1NC(=O)c1ccccc1F)OCCO2	7%[46.1 µM]	-21%[46.1 µM]	-14	-12%	/
COc1ccccc1CNc1nc(NCc2ccc3occc3c2)c2sccc2n1	/	/	?	25µM*	/
COc1cc(/C=C2\C(=N)N3N=C(C)SC3=NC2=O)cc(Cl)c1OCCOc1ccc(NC(C)=O)cc1	/	/	10	-3%	-20%
Cc1cc(NC(=O)CCC(=O)N(Cc2cccs2)C(C(=O)NC2CCCC2)c2ccccc2)no1 (stereo unspecified)	11µM*	-18%	-17	?	?
CCOC(=O)Nc1ccc(C)cc1NC(=O)OCC	14%	12%	0	-10%	-27%
CN(CCc1ccccc1)Cc1c[nH]c2ccccc12	/	/	-99*	-25%	0%
CC(C)(C)c1ccc(Cn2c(=O)cnc3ccccc32)cc1	?	10µM*	-81*	13µM*	?
CN(Cc1ccccc1)C(=O)c1cccc(NC(=O)Cc2ccc(NC(=O)C3CCN(C(=O)C4CCCCC4)CC3)cc2)c1	/	/	-26	?	-11%[8.37 µM]
O=C(NCc1cccc(F)c1)Nc1nnc([C@@H]2C[C@H](O)[C@@H](CO)O2)s1	/	/	-3	2%	/
Cc1ccc(NCCN(C)C)c2c(=O)c3cc(O)ccc3sc12	?	4µM*	-99*	-23%	10µM*
CCOC(=O)Cc1csc(NC(=O)c2ccc(C)cc2)n1	-3%[46.1 µM]	/	-25	-11%	22%
CN(C)CCOC1c2ccccc2CCc2ccc3ccccc3c21 (stereo unspecified)	5µM*	?	?	?	?
COc1ccc(C(C(=O)NC2CCCC2)N(CCC(C)C)C(=O)CCC(=O)Nc2cc(C)on2)cc1 (stereo unspecified)	?	?	-22	5%	-5%
CCOc1ccc(C(=O)NCCc2ccccc2)cc1	?	8.2µM*	10	/	-7%
COC(=O)c1ccc(NS(=O)(=O)c2ccc3c(c2)n(C)c(=O)n3C)cc1	-2%	-8%	-12	14%	6%
CCOc1ccc(-c2nc3c(c(SCC(=O)N4CCCCC4)n2)Cc2cc(C)ccc2O3)cc1	6%[46.1 µM]	-5%[46.1 µM]	29	10%	/
Cn1ncc2c(N3CCN(c4cccc(Cl)c4)CC3)ncnc21	/	?	-11	16µM*	/
Cc1cc(C)nc(-n2nc(C)c3c2N(Cc2ccccc2F)C(=O)CC3c2ccc(Cl)cc2)n1 (stereo unspecified)	?	3%[46.1 µM]	-28	-5%	/
N#Cc1ccc(C#Cc2ccc3oc4ccccc4c(=O)c3c2)cc1	/	/	-15	4%	7%
COc1ccc(OC)c(S(=O)(=O)N2CCC(C(=O)NCc3cccnc3)CC2)c1	21%[46.1 µM]	3%	42	2%	-7%
CCCn1c(=O)c2sccc2n2c(CCCC(=O)Nc3ccc(C)c(F)c3)nnc12	/	-10%[46.1 µM]	?	-20%	/
COC(=O)C1=C(c2cc3ccccc3o2)C[C@@H]2CC[C@H]1N2C(=O)N1CCCC1	/	/	-60*	-30%	?
O=C(NN=Cc1ccc(N(CCCl)CCCl)cc1)c1cc(=O)[nH]c(=O)[nH]1	?	?	15	-18%	-14%
COc1ccc(Oc2nc(C)nc3c2oc2ccccc23)cc1	?	?	-68*	?	8.9µM*
O=c1oc2ccccc2cc1-c1cn2cc(Cc3ccc(Cl)cc3)sc2n1	-23%[46.1 µM]	?	-8	58%	/
NC(=O)c1nsc(C(=O)N(Cc2ccc(F)cc2)C(C(=O)NCC2CCCO2)c2ccc(F)cc2)c1N (stereo unspecified)	11µM*	-8%	-2	16%	-13%
O=C1NC(Cc2ccc(O)cc2)c2nc3cc(Cl)ccc3c(=O)n2-c2cc3ccccc3cc21 (stereo unspecified)	/	/	-100*	?	/
Cn1c(=O)c2sccc2n2c(CCCC(=O)Nc3ccc(Oc4ccccc4)cc3)nnc12	/	-9%[46.1 µM]	-65*	?	/
